The text below walks through data of PubChem BioAssay (NCATS).

The target in test [1] is Estrogen receptor (Homo sapiens) (UniProt P03372). As to the kind of experiment: qHTS assay for small molecule antagonists of estrogen receptor alpha signaling (AID 588513; active = well fitted curve in the direction sought with a large enough effect in the signal ratio, with a control signal flat, not every such curve was filed as active; the % refers to the signal ratio; also: % is scaled to controls: 0 for no effect and ±100 for the full control effect). The note with it: ER-alpha-UAS-bla HEK293, beta-lactamase ratio, antagonist mode; series mostly up to 76.9 µM. A digest of the protocol: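 Antagonist-mode qHTS in ER-alpha-UAS-bla HEK 293 cells: compound titration, 0.5nM estradiol for 18 h, CCF4 fluorescence, Hill-derived IC50.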
Estrogen receptor (Homo sapiens), sequence (P03372 whole entry, looked up): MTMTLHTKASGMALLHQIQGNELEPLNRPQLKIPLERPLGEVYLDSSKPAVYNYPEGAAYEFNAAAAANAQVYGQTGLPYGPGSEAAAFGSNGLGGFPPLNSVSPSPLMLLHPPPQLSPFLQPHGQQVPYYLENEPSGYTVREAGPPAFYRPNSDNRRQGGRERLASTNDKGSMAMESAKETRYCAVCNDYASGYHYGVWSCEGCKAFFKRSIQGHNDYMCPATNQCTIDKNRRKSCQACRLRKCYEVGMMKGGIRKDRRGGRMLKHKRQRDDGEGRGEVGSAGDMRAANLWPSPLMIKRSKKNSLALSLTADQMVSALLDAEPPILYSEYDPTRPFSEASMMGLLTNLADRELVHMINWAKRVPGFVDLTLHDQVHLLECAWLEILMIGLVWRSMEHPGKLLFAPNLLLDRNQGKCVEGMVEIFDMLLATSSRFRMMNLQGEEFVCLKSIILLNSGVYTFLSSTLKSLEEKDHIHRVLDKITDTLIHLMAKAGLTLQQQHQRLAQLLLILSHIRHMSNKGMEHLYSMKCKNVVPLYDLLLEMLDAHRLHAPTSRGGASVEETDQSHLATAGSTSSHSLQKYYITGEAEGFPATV
A general note: In qHTS, concentration-response curves come from the screen itself.

In test [2] the target is Bile acid receptor (Homo sapiens) (UniProt Q96RI1). The test can be described thus: qHTS assay for small molecule agonists of farnesoid X receptor signaling (AID 588527).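 Also: 0% = vehicle basal and 100% = reference agonist.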 Conditions: HEK293T FXR-UAS-bla, beta-lactamase ratio, 16 h; stronger effect = higher value. The essentials:
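Quantitative HTS used FXR-UAS-bla HEK293T cells with 16 h compound incubation at 37 C. EC50 values came from concentration-response curves normalized to chenodeoxycholic acid.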

The target of test [3] is Peroxisome proliferator-activated receptor delta (Homo sapiens) (UniProt Q03181). As to the kind of experiment: qHTS assay for small molecule agonists of peroxisome proliferator-activated receptor delta signaling (AID 588534).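 Also: 0% = DMSO basal wells and 100% = positive control agonist at 10 µM.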 Conditions: HEK293T PPARdelta-UAS-bla, beta-lactamase ratio, 18 h; series mostly up to 76.7 µM. The essentials: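 Agonist-mode qHTS; reporter cells, 5 hrs 37 C pre-incubation; compound titration, 18 hrs 37 C; CCF4 dye, 2 hrs RT; fluorescence read. EC50/efficacy via Hill fit.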
Peroxisome proliferator-activated receptor delta (Homo sapiens), sequence (Q03181 whole entry, looked up): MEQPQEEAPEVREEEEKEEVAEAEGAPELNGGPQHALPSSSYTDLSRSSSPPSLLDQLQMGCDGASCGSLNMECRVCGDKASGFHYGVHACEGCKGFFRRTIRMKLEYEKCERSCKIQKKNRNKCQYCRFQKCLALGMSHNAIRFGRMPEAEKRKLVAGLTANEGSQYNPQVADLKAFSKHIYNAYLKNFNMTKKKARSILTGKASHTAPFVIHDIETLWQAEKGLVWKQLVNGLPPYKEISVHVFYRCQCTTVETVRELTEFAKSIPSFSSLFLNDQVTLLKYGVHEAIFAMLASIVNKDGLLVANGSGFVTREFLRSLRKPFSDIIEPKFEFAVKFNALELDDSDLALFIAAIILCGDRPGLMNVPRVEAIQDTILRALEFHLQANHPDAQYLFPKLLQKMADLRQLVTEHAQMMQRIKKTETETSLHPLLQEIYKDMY

Test [4] can be described thus: qHTS assay for small molecule antagonists of peroxisome proliferator-activated receptor delta signaling (AID 588535; active = well fitted inhibition curve with a large enough effect in the signal ratio, with a control signal flat, not every such curve was filed as active; the % refers to the signal ratio;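 as to max response: cells co-treated with a PPAR-delta agonist as stimulator during compound exposure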). The note with it: HEK293T PPARd-UAS-bla, beta-lactamase FRET ratio, 18 h; 460 nm channel. The essentials: (§1)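 Inhibition of PPAR-delta response element-driven beta-lactamase expression is measured in HEK293T cells exposed to a compound titration series for 18 hrs at 37 C. Half-maximal inhibition comes from Hill equation fitting.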

Test [5] concerns the target Peroxisome proliferator-activated receptor delta (Homo sapiens) (UniProt Q03181). Described as above. Conditions: HEK293T PPARd-UAS-bla, beta-lactamase FRET ratio, 18 h; series mostly up to 76.7 µM. The essentials: as §1
Test [6] has as its target Peroxisome proliferator-activated receptor gamma (Homo sapiens) (UniProt P37231). The test can be described thus: qHTS assay for small molecule agonists of peroxisome proliferator-activated receptor gamma signaling (AID 588536; active = well fitted curve in the direction sought with a large enough effect in the signal ratio, with a control signal flat, not every such curve was filed as active; the % refers to the signal ratio). Conditions: HEK293 PPARg-UAS-bla, beta-lactamase ratio, 16 h, percent of rosiglitazone response, DMSO as zero; series mostly up to 76.7 µM. The essentials: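 Using GeneBLAzer HEK293 cells, response was quantified by CCF4 fluorescence and normalized between basal DMSO (0%) and rosiglitazone 2 uM (100%); curves yielded half-maximal stimulation concentration and efficacy.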

Test [7] has the same target. The test can be described thus: qHTS assay for small molecule antagonists of peroxisome proliferator-activated receptor gamma signaling (AID 588537; active = well fitted inhibition curve with a large enough effect in the signal ratio, with a control signal flat, not every such curve was filed as active; the % refers to the signal ratio;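 also: reporter cells co-stimulated with 50 nM rosiglitazone agonist during compound treatment; % of control where 0% means no effect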). The note with it: HEK293 PPARg-UAS-bla, beta-lactamase ratio, antagonist mode; series mostly up to 76.8 µM. A digest of the protocol: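 Compounds are tested as concentration series for inhibition of rosiglitazone-driven (50 nM) reporter expression in GeneBLAzer PPAR-gamma-UAS-bla HEK293 cells. After 16 h at 37 C, CCF4 substrate is added for 2 h at room temperature and blue/green fluorescence is measured.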

The target of test [8] is Vitamin D3 receptor (Homo sapiens) (UniProt P11473). As to the kind of experiment: qHTS assay for small molecule agonists of vitamin D receptor signaling (AID 588543). The note with it: HEK293T VDR-UAS-bla, beta-lactamase ratio, 16 h; series mostly up to 76.8 µM. The essentials: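 Measured: β-lactamase reporter activity (CCF4, 405 nm excitation, 460/530 nm emission) in HEK293T VDR-UAS-bla cells after 16 h compound exposure at 37 °C. Normalization against 50 nM 1α,25-dihydroxyvitamin D3 and DMSO; Hill-fit EC50.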
Vitamin D3 receptor (Homo sapiens), sequence (P11473 whole entry, looked up): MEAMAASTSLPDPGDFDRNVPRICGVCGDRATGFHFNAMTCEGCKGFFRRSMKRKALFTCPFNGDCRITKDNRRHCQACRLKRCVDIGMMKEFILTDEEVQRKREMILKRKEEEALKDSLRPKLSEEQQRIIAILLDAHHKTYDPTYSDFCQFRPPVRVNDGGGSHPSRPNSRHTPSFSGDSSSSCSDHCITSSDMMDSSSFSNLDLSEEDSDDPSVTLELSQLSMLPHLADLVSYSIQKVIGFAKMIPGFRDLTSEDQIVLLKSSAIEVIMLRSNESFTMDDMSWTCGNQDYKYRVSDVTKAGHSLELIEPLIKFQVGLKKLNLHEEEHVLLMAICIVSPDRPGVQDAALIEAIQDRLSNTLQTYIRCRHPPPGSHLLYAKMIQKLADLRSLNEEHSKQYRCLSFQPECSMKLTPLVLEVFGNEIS

Test [9] deals with Thyroid hormone receptor beta (Homo sapiens) (UniProt P10828). The test can be described thus: qHTS assay for small molecule agonists of thyroid hormone receptor beta signaling (AID 588545).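 Also: 0% = DMSO only and 100% = 10 nM T3.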 The note with it: TR-UAS-bla GripTite HEK 293, beta-lactamase ratio, agonist mode, 18 h; series mostly up to 76.7 µM. The essentials: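 TR-UAS-bla-GripTite HEK 293 cells in medium with 2% charcoal/dextran FBS, 0.1 mM NEAA and 1 mM sodium pyruvate were treated with titrated compounds for 18 hrs at 37 C. Beta-lactamase reporter was read with CCF4 dye (ex 405, em 460/530 nm); EC50 from Hill fits.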
Thyroid hormone receptor beta (Homo sapiens), sequence (P10828 whole entry, looked up): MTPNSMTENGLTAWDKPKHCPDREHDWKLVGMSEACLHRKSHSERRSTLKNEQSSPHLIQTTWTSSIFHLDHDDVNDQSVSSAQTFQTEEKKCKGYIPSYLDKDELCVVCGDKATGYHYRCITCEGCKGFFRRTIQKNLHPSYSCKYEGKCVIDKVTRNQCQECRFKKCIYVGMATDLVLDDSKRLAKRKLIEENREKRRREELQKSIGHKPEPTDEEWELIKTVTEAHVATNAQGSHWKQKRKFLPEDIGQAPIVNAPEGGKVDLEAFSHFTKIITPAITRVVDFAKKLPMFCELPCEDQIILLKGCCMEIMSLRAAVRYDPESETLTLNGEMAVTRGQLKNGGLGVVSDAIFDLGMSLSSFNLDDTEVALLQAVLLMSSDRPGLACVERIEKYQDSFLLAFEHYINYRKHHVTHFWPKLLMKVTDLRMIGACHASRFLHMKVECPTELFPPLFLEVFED

Test [10] has the same target. The test can be described thus: qHTS assay for small molecule antagonists of thyroid hormone receptor beta signaling (AID 588547; active = well fitted inhibition curve with a large enough effect in the signal ratio, with a control signal flat, not every such curve was filed as active; the % refers to the signal ratio;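 also: cells stimulated with 0.4 nM T3 agonist during compound exposure; % is scaled to controls: 0 for no effect and ±100 for the full control effect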). The note with it: TR-UAS-bla HEK293, beta-lactamase ratio, antagonist mode, 18 h. A digest of the protocol: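 TR-UAS-bla GripTite HEK293 cells in 2% charcoal/dextran FBS medium were preincubated 4 h at 37 C, given compound (0.59 nM to 92 uM) plus 0.4 nM T3 (final) for 18 h, then CCF4 for 2 h at RT; Hill fit gave IC50.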

Test [11] in a line: qHTS assay for small molecule disruptors of the mitochondrial membrane potential - 5 hr assay (AID 651755). Also: % is scaled to controls: 0 for no effect and ±100 for the full control effect; nearly all actives have a fitted effect of over 40% in size. Conditions: JC-1-type ratio dye; series mostly up to 92.2 µM. The essentials:
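Seed HepG2 overnight, add compound, incubate 5 hr at 37C and 5% CO2, stain 30 min with Mito-MPS, then measure monomer (490/535 nm) and aggregate (540/590 nm) fluorescence.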

For test [12], the target named is Tumor necrosis factor (Homo sapiens) (UniProt P01375). The test can be described thus: qHTS assay to identify small molecules that stimulate Tumor Necrosis Factor-alpha (TNF-alpha) secretion (AID 651757; active = well fitted curve in the direction sought with a large enough effect in the signal ratio; the % refers to the signal ratio; also: 0% is about no effect). Conditions: Human cells, HTRF 665/615 ratio; series mostly up to 92.2 µM. A digest of the protocol:
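Human monocytic THP-1 cells are plated, treated with compound and held at 37 C for 17 hrs. Labeled anti-TNF-alpha antibody mixture is then added; after 3 hr at room temperature, TR-FRET signal reports secreted TNF-alpha.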

Test [13] is described as follows: qHTS assay for environmental chemicals that activate the Aryl hydrocarbon Receptor (AhR) signaling pathway (AID 651777; active = well fitted curve in the direction sought with a large enough effect; an effect the other way counts as inactive or inconclusive; also: % of control where 0% means no effect; nearly all actives have a fitted effect of over 15% in size). The note with it: 1A2-DRE human hepatoma cells, luciferase, 24 h; activation: stronger effect = higher value. A digest of the protocol: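 Concentration–response screening used 1,200 1A2-DRE cells per well, 24 hr compound exposure (37 C, 5% CO2), and One-Glo luminescence as the AhR-driven CYP1A2 reporter signal.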

Test [14] concerns the target Nuclear receptor ROR-gamma (Homo sapiens) (UniProt P51449). As to the kind of experiment: qHTS assay for small molecule antagonists of the retinoid-related orphan receptor gamma (ROR-gamma) signaling pathway (AID 651802; active = well fitted curve in the direction sought with a large enough effect; an effect the other way counts as inactive or inconclusive;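 also: CHO cells with doxycycline-induced ROR-gamma expression; % is scaled to controls: 0 for no effect and ±100 for the full control effect; nearly all actives have a fitted effect of over 60% in size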). Conditions: ROR-gamma antagonist cell reporter assay; series mostly up to 92.2 µM. The essentials: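 Steps: cells dispensed; compound or DMSO transferred by pin tool; doxycycline added to induce the ROR response element-driven luciferase; plates held 16hr at 37C; ONE-Glo added and luminescence measured.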

The nature of test [15]: qHTS assay for small molecule agonists of the antioxidant response element (ARE) signaling pathway measured by Nrf2-dependant transcriptional activity (AID 720636; active = well fitted curve in the direction sought with a large enough effect in the repeat runs; an effect the other way counts as inactive or inconclusive; also: % of control where 0% means no effect). Conditions: ARE-luc HepG2, Nrf2 luciferase reporter, 16 h; series mostly up to 92.4 µM. A digest of the protocol: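 Attachment 6 hr at 37 C, then compound versus DMSO vehicle for 16 hr in ARE-luc HepG2 cells (1% dialyzed FBS); luminescence recorded 30 min after ONE-Glo addition at room temperature.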

Test [16] is described as follows: Cell Viability - NIH 3T3 (AID 541; active = well fitted curve in the direction sought with a large enough effect; an effect the other way counts as inactive or inconclusive;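 also: cells exposed to compound for 40 hours; plate controls were DMSO alone for no effect and tamoxifen positive control for full effect; nearly all actives have a fitted effect of over 25% in size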). The note with it: NIH 3T3 cell viability, qHTS; activity change, negative = cytotoxicity: at 92.2 µM (top of the series). A digest of the protocol:
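Cells seeded at 1000/well, rested 5 hr at 37 °C, then dosed and incubated 40 hr at 37 °C. CellTiter-Glo added, 20 min room temperature, luminescence read. AC50 by Hill fit.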

Test [17] concerns the target Glucocorticoid receptor (Homo sapiens) (UniProt P04150). The test can be described thus: qHTS assay for small molecule agonists of glucocorticoid receptor signaling (AID 588532; active = well fitted curve in the direction sought with a large enough effect in the signal ratio, with a control signal flat; the % refers to the signal ratio;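 also: 100% = dexamethasone at 0.1 µM and 0% = DMSO only wells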). The note with it: HeLa MMTV-bla, beta-lactamase ratio, agonist, 18 h; stronger effect = higher value; percent of dexamethasone control, DMSO zero. A digest of the protocol: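 MMTV-bla HeLa, beta-lactamase reporter; medium with 1% charcoal/dextran-stripped FBS; cpds up to 92 uM, 18 h, 37 C; CCF4 readout 460/530 nm; Hill fit → EC50, efficacy vs 0.1 uM dexamethasone = 100%.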

Test [18] is described as follows: qHTS assay for small molecule activators of the nuclear factor-kappa B (NF-kB) signaling pathway (AID 651749; active = well fitted activation curve with a large enough effect in the signal ratio; the % refers to the signal ratio; also: % of control where 0% means no effect). The note with it: NF-kB-bla ME-180 cells, beta-lactamase FRET ratio, 16 h; stronger effect = higher value. A digest of the protocol: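 Human ME-180 cervical cells with an NF-kB-bla construct; compounds added via 23 nL pin transfer, DMSO as vehicle; incubation 16 hr. Reporter activity measured by FRET disruption.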

The nature of test [19]: qHTS assay to identify small molecules that stimulate interleukin-8 (IL-8) secretion (AID 651758; active = well fitted activation curve with a large enough effect in the signal ratio; the % refers to the signal ratio; also: 0% is about no effect). Conditions: HTRF ratio (665/615); series mostly up to 92.2 µM. A digest of the protocol:
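Quantitative HTS in THP-1 monocytic cells at 2000 cells per well, with 16 hrs compound incubation at 37 C. IL-8 in the medium was then quantified by HTRF immunoassay, read after 1-3 hrs at room temperature.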

For test [20], the target named is Glucocorticoid receptor (Homo sapiens) (UniProt P04150). The test can be described thus: qHTS assay for small molecule antagonists of glucocorticoid receptor signaling (AID 588533; active = well fitted inhibition curve with a large enough effect in the signal ratio, with a control signal flat, not every such curve was filed as active; the % refers to the signal ratio;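 also: cells stimulated with 2 nM dexamethasone as agonist; % is scaled to controls: 0 for no effect and ±100 for the full control effect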). The note with it: HeLa MMTV-bla, GRE beta-lactamase ratio, antagonist mode, 18 h; series mostly up to 76.8 µM. A digest of the protocol: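 Antagonist-mode qHTS: compound titrations added to GRE-bla HeLa cells, then dexamethasone 2 nM final; 18 h, 37 C. CCF4 FRET fluorescence normalized to dexamethasone and DMSO; IC50 from Hill fit.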
Glucocorticoid receptor (Homo sapiens), sequence (P04150 whole entry, looked up): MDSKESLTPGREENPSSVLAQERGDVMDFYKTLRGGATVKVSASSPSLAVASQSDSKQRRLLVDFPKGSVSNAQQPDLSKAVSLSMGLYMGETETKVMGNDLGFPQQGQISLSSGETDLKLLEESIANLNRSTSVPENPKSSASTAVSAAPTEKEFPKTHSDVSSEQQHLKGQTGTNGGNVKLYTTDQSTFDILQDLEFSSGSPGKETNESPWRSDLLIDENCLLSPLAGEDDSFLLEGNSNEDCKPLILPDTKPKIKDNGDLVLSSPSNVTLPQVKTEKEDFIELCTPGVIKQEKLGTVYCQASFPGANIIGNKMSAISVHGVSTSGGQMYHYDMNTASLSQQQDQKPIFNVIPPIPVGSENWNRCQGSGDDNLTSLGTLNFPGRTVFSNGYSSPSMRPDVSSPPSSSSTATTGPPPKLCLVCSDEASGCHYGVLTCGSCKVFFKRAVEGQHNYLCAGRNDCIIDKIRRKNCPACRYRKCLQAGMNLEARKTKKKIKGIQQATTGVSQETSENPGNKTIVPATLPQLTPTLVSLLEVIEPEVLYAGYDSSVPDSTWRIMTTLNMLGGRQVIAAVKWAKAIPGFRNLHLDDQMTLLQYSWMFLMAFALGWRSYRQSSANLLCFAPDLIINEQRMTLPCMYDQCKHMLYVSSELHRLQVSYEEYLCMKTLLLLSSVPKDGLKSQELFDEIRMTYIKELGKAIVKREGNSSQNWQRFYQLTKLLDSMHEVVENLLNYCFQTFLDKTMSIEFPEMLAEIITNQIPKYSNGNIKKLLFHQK

“And” between values parts separate entries of the source, which are not always exact repeats. Equal values may be shown once. Results filed as inconclusive are left out. The source made the active and inactive calls. Unless noted, calls follow the shape of the full dose curve.

Peroxisome proliferator-activated receptor gamma (Homo sapiens), sequence (P37231 whole entry, looked up): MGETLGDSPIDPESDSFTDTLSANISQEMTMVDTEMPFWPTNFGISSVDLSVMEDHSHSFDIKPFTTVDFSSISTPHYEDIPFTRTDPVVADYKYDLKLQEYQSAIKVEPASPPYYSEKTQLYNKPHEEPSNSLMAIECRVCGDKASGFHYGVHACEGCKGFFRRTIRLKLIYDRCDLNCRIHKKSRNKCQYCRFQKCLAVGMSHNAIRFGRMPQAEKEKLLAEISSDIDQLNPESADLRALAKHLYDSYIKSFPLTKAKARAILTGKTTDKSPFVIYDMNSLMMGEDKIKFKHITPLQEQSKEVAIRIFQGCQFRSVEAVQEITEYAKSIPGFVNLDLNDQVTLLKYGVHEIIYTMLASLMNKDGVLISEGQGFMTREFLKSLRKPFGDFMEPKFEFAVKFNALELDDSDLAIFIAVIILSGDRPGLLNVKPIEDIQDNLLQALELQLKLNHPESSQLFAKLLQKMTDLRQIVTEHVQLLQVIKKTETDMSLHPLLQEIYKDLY
Bile acid receptor (Homo sapiens), sequence (Q96RI1 whole entry, looked up): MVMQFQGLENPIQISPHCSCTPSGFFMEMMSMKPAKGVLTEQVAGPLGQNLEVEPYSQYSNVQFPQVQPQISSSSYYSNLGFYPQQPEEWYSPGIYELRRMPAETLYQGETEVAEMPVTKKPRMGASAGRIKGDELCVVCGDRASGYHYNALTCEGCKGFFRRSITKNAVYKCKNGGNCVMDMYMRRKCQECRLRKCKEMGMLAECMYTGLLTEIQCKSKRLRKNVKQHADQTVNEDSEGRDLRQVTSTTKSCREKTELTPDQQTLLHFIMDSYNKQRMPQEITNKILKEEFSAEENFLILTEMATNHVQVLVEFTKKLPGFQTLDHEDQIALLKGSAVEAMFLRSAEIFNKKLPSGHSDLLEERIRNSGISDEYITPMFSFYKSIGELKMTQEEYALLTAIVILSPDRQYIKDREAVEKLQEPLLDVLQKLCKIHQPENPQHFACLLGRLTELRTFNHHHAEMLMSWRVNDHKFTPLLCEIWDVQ
Nuclear receptor ROR-gamma (Homo sapiens), sequence (P51449 whole entry, looked up): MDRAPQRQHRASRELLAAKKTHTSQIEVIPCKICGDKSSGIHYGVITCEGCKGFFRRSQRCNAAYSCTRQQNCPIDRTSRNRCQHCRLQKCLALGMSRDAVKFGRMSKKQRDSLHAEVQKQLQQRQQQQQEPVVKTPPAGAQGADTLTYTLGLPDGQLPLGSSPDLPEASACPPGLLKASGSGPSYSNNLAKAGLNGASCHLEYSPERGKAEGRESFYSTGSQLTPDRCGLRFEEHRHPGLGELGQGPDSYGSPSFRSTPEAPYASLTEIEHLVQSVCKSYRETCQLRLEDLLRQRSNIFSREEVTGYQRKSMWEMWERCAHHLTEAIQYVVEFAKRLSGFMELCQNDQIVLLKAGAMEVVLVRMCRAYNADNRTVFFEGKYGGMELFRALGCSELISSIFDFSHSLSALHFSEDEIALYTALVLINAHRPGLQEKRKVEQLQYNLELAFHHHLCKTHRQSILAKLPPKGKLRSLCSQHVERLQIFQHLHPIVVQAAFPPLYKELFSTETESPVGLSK
Tumor necrosis factor (Homo sapiens), sequence (P01375 whole entry, looked up): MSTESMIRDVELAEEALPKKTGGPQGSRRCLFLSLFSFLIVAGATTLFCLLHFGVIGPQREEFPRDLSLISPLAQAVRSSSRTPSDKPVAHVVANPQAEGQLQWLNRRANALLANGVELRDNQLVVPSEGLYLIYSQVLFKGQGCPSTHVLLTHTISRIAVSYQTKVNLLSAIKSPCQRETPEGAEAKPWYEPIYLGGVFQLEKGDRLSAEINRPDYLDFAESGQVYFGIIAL

`O=C(Cl)c1ccccc1F`: the Potency result in test [1], in [7], in test [9], in test [11], in [14] and in test [15] was “inactive” throughout. For the same molecule, the activation in [2] was 2.29% (inactive); in [13] it was 4.83% (inactive). The result in test [3], in test [5], in test [6], in [8] and in test [12] was inactive. Besides, the max response in test [4] is -9.33%. In [10], the activity change % (negative = inhibition) is -5.22% (inactive).

Regarding `Oc1ccc(Cl)c(Cl)c1Cl`, the Potency entry in test [16], in [7], in test [9], in test [19] and in test [15] was “inactive” in each case. Moreover, the activation in test [2] is 0.826% (inactive); in [17], 6.93% (inactive); in test [18], -0.348% (inactive); in test [13], 3.11% (inactive). The outcome in [3] and in [12] was inactive.

In the case of `O=c1ccc(=O)[nH][nH]1`, the Potency entry in test [16], in test [7], in [9], in [11], in test [14] and in test [15] was “inactive” in each case. Further, the activation in test [2] is -0.172% (inactive) and -2.47% (inactive); in test [18] it was -0.7% (inactive) and 1.42% (inactive); in [13], 0.524% (inactive) and -2.54% (inactive). Besides, the result in test [6] and in test [8] was inactive. Also, the activity change % (negative = inhibition) in test [10] is -3.55% (inactive).

Regarding `Cc1ccc(N)cc1C`, the Potency result in test [1], in [9], in test [11], in [14] and in [15] was “inactive” each time. Also, the activation in test [2] is 1.96% (inactive); in [18], 0.0731% (inactive); in [13] it was 3.36% (inactive). For the same molecule, the outcome in [3], in test [6] and in test [12] was inactive. In test [4], the max response is 3.44%. Also, the activity change % (negative = inhibition) in [10] was 9.98% (inactive).

With `C=CCCl`, the Potency entry in test [1], in test [7], in test [11] and in test [15] was “inactive” each time. Also, the activation in [17] was 2.78% (inactive); in test [18], -0.803% (inactive); in test [13] it was 1.05% (inactive). In addition, the outcome in test [20], in test [3] and in test [6] was inactive.

With `CC(C#N)CCC#N` (stereo unspecified), the Potency entry in test [1], in test [7], in [9], in test [19], in test [14] and in [15] was “inactive” throughout. The activation in test [17] is 5.21% (inactive); in test [18], 0.705% (inactive). Also, the outcome in [20], in test [3], in [6], in test [8] and in [12] was inactive. In test [4], the max response came out at 27.1%. For the same molecule, the activity change % (negative = inhibition) in test [10] was 9.23% (inactive).

With `CCCCOC(=O)c1ccccc1N`, the activation in test [2] was 0.511% (inactive); in test [17], -1.38% (inactive); in [18], -0.998% (inactive); in [13] it was 0.138% (inactive). Besides, the outcome in [3], in test [6], in test [8] and in [12] was inactive. For the same molecule, the max response in test [4] is -36.1%. The Potency result in test [11], in test [14] and in test [15] was “inactive” each time.

Take `OC[P+](CO)(CO)CO`: the Potency entry in test [1], in test [7], in test [9], in test [11] and in [19] was “inactive” throughout. Moreover, the activation in test [17] is -0.662% (inactive) and -6.97% (inactive); in test [13], -0.473% (inactive) and -0.989% (inactive). The result in [20], in test [3], in test [5], in [6] and in test [8] was inactive. The max response in test [4] is -16.4%.
